PG9 binder = binders of HIV-1 gp120 antibody PG9, primary screen, biochemical, TR-FRET; inhibition, % at 6.7 µM; TR-FRET gp120-PG9 antibody binding; hit rate 0.43% among 360,000; HIV-1 gp120 / PG9 antibody interaction; in the data active = inhibition above about 8.5%
AI-2 QS mod = Vibrio harveyi AI-2 quorum sensing modulators, primary screen, JMH597 strain, luminescence/OD600 ratio; Vibrio harveyi JMH597 AI-2 luminescence/OD600 ratio, 9 h; stronger effect = lower value; strain lacks LuxN and CqsS sensors; 0 = neutral-control median; activity change, % at 7.5 µM; hit rate 0.4% among 300,000; AID 2094, 2009; in the data active = activity change below about -75%, passing the limit was not always enough;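 note: luminescence divided by OD600 gain over 9 h not by final OD600 alone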
SMARCA2 act = SMARCA2 (BRM) function activators, primary screen, cell-based, luminescence, high throughput; MG213 cells, MMTV-luciferase reporter, dexamethasone, overnight; activation, % at 9.1 µM; hit rate 1% among 370,000; AID 652017, 2013; in the data active = activation above about 7.8%;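 note: 0% = vehicle wells and 100% = reference activator wells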
GAA850 FXN act = FXN promoter activators, primary screen, cell-based, luciferase luminescence, HEK293 lucGAA850; HEK293 lucGAA850 FXN promoter luciferase reporter, 24 h; percent of 10 µM SAHA response; activation, % at 6 µM; hit rate 0.56% among 360,000;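 active = activation above the average of all compounds screened plus 3 SD, cutoff fixed separately per campaign, cut at about 7.5% in these data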;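 note: 0% = DMSO wells and 100% = 10 µM SAHA wells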
HSF1 inhib = HSF1 inhibitors in luciferase reporter cells, primary screen, cell-based, NIH3T3, luminescence; hit rate 0.77% among 300,000; NIH3T3-HGL HSE-luciferase, MG132-induced, luminescence 8 h; stronger effect = lower value; activity change, negative = inhibition, % at 7.5 µM (by protocol);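 active = more than half of replicate wells show activity change below -50%, luminescence cut by over half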;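 note: luciferase reports HSF-1 transcriptional activity via heat shock element; 0% = median of DMSO wells and -100% = zero luminescence signal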
HSP90 refold inh = HSP90 inhibitors, primary screen, cell lysate, luminescence | Heat shock protein HSP 90 (rabbit reticulocyte lysate; luciferase refolding) | hit rate 0.91% among 290,000 | Rabbit reticulocyte lysate, luciferase refolding luminescence, 3 h | inhibition, % at 5.6 µM;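 active = inhibition above the screen-wide mean plus 3 SD, computed separately per campaign, cut at about 16% in these data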;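 note: 0% = DMSO wells and 100% = 60 µM geldanamycin wells; inhibitors lower the luminescence because luciferase stays unfolded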
GAA30 counter = GAA30 FXN promoter activators, confirmation, counter-screen for GAA850 frataxin promoter activator project, cell-based, luminescence, HEK293, lucGAA30, triplicate | activation, % at 6 µM | shares compounds with GAA850 FXN act | HEK293 lucGAA30 FXN promoter luciferase, 24 h; DMSO = 0%, 5 µM ipriflavone = 100% | hit rate 66% among 1,900 | AID 588350, 2011;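 active = mean activation above the mean of solvent-only control wells plus 3 SD, cut at about 22% in these data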;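 note: counterscreen of GAA850 promoter hits where activity marks nonselective or luminescence artifacts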
FXN GAA850 conf = FXN GAA850 promoter activators in reporter cells, confirmation, cell-based, luminescence, HEK293 lucGAA850, triplicate. shares compounds with GAA850 FXN act. activation, % at 6 µM. hit rate 86% among 1,900. HEK293 lucGAA850 FXN promoter luciferase reporter, 24 h; 100% = activation by SAHA;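 active = mean activation above a set limit taken from the primary screen, cut at about 8% in these data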;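 note: 0% = DMSO wells and 100% = 10 µM SAHA wells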
* = called active by the depositor; x = no result given. Compounds with a hit are over-represented: about 3.4% of the library has one in this group of screens.

SMILES | PG9 binder | AI-2 QS mod | SMARCA2 act | GAA850 FXN act | HSF1 inhib | HSP90 refold inh | GAA30 counter | FXN GAA850 conf
COc1ccc(C2=CC(=O)N(Nc3ccccc3)C2=O)cc1 | -2 | 26 | 4 | 8.2* | 47 | 7 | 25* | 11*
O=C(Nc1nc2ncccn2c1-c1ccccc1)c1ccc(F)cc1 | x | x | -2 | x | x | x | x | x
Cc1ccc(C(=O)O)cc1N1C(=O)c2cccc3c([N+](=O)[O-])ccc(c23)C1=O | -3 | 8 | -2 | 0 | -9 | 3 | x | x
CC(C)C(=O)N[C@H]1[C@H](O)CCC[C@@]12C(=O)N(Cc1ccccc1)c1ccccc12 | x | x | 3 | x | x | x | x | x
C[C@H]1CN([C@@H](C)CO)C(=O)CCCn2cc(nn2)CO[C@@H]1CN(C)S(=O)(=O)c1ccc(Oc2ccccc2)cc1 | 1 | x | -4 | -1 | x | x | x | x
CC(=O)N1CN(S(=O)(=O)c2ccc(C)cc2)CC1C (stereo not drawn) | -4 | 12 | 1 | 12* | -7 | 4 | 12 | 4
CCC(C)(C)NC(=O)C(NS(=O)(=O)c1cccs1)c1ccccc1 (stereo not drawn) | -3 | 3 | 1 | 10* | 4 | 4 | 15 | 10*
CCc1ccc(OCC(=O)NCc2ccco2)c(Br)c1 | -2 | 6 | 6 | 8.6* | 18 | -5 | 76* | 24*
CCSc1ccc(-c2cccc([N+](=O)[O-])c2)nn1 | 0 | 26 | 1 | 8.5* | 17 | 1 | 97* | 29*
C=CCSc1nc(N)c(NC(=O)c2ccco2)c(=O)[nH]1 | -1 | x | -2 | 14* | x | x | 28* | 9.8*
O=C(CCC(=O)N1CCSc2ccccc21)NC1CCCCC1 | 0 | -6 | -1 | 8.0* | 6 | -3 | 14 | 5
COc1cc(C)ccc1OCc1cc(C(=O)N2CCC(c3ccc(F)cc3)C2)no1 (stereo not drawn) | 1 | -8 | 7 | 8.9* | 30 | 10 | 117* | 35*
C/C(=N\NC(=O)COc1ccc(C(C)(C)C)cc1)c1ccc(-n2ccnc2)cc1 | -2 | 18 | 0 | 8.5* | 6 | 1 | 94* | 22*
NNC(=O)CN1C(c2ccccc2Br)=Nc2ccc(Br)cc2C1c1ccccc1 (stereo not drawn) | 0 | 16 | -6 | 9.2* | -1 | 8 | 18 | 8.7*
CCN(CC)C(=O)CC[C@H]1CC[C@]2(CCCN(Cc3ccncc3)C2)O1 | x | x | 0 | x | x | x | x | x
Cc1ccc(NC(=O)Nc2ccc(Cl)cn2)cc1 | 1 | 9 | 5 | 8.2* | 40 | 6 | 94* | 32*
CCCCNc1ccc(C(F)(F)F)cc1S(=O)(=O)NCCc1ccc(F)cc1 | 0 | x | -2 | 12* | x | x | 33* | 17*
Cc1ccc2nc(Nc3ccc4[nH]c(=O)[nH]c4c3)c(-n3nc(C)cc3C)nc2c1 | 0 | -1 | 5 | 9.1* | 12 | -1 | 77* | 29*
CCCCn1nnc(NC(=O)c2cc3ccccc3o2)n1 | -2 | 16 | 4 | 8.4* | 25 | -2 | 82* | 26*
COc1cc(C(=O)c2ccc3c(c2)OCO3)cc(OC)c1OC | -1 | x | -1 | -6 | x | x | x | x
CC1=CC(C)(C)Nc2ccc(OC(=O)CN3C(=O)c4ccccc4C3=O)cc21 | -1 | 7 | 2 | 8.7* | 0 | 6 | -14 | 18*
C=CCn1c2ccccc2c(=O)c2cc(C#Cc3ccccn3)ccc21 | 0 | x | 6 | 9.0* | x | x | 140* | 44*
Cc1cccc(NC(=O)c2nc[nH]c2C(=O)N(C)CCO)c1 | -2 | x | 2 | x | x | x | x | x
Cc1c(NC(=O)COC(=O)c2ccc(O)cc2)c(=O)n(-c2ccccc2)n1C | -1 | x | 1 | 0 | x | x | x | x
CCNc1nc(N)nc(-c2cc(Cl)ccc2O)n1 | x | -13 | x | 17* | 12 | 4 | 151* | 93*
SMILES | PG9 binder | AI-2 QS mod | SMARCA2 act | GAA850 FXN act | HSF1 inhib | HSP90 refold inh | GAA30 counter | FXN GAA850 conf
COc1cc2sc3cc(NCC[C@@H]4CCCN4C)ccc3c(=O)c2cc1OC | -2 | x | 7 | 9.9* | x | x | 83* | 42*
Cc1ccc(NC(=O)c2ccc(Cn3cc(Br)cn3)o2)cc1 | 0 | 15 | 1 | 3 | 160 | 6 | x | x
CS(=O)(=O)N1CCN(c2ccc(NC(=O)c3ccc([N+](=O)[O-])o3)cc2)CC1 | -2 | 29 | 2 | 6 | x | -1 | x | x
CCCCc1ccc(NC(=O)CC(C)(C)C)cc1 | -1 | -76* | 3 | 7.8* | 20 | -2 | 108* | 38*
CSc1cccc(NC(=O)c2cnn3ccccc23)c1 | 0 | 18 | 5 | 5 | 52 | 1 | x | x
Cc1ccc(NC(=O)CSc2nn(-c3ccc(Cl)cc3)c(=S)s2)cc1S(=O)(=O)N(C)C | -2 | 8 | -7 | 10* | 3 | -3 | 6 | 6
CCc1noc(C)c1C(=O)N1CCN(CC(=O)OC)CC1 | x | x | -4 | x | x | x | x | x
COc1ccccc1C(=O)C1Nc2ccccc2-c2nnc(SC)nc2O1 (stereo not drawn) | -1 | 8 | -3 | 8.8* | -1 | -2 | 16 | 5
Cc1cc(C)nc(Nc2n[nH]c(-c3ccc(N)cc3)n2)n1 | -2 | 8 | 6 | 8.2* | 11 | 10 | 93* | 34*
COC(=O)C1CN(Cc2ccccc2)CCS(=O)(=O)N1Cc1cccc(Cl)c1 (stereo not drawn) | x | x | 0 | x | x | x | x | x
Cc1ccc(C2CC(=O)C(C=NCCN3CCN(CC(=O)Nc4cc(C)cc(C)c4)CC3)=C(O)C2)cc1 (stereo not drawn) | 0 | 17 | 1 | 8.5* | x | 0 | 13 | 6
Cc1onc(-c2ccc(Cl)cc2)c1-c1ccn(S(=O)(=O)c2cccc(Cl)c2)n1 | x | x | -6 | x | x | x | x | x
COc1ccc(N2C(=O)CC(N(CCc3ccc(OC)c(OC)c3)C(=S)Nc3ccccc3)C2=O)cc1 (stereo not drawn) | 2 | 11 | -5 | 8.4* | -3 | -2 | 1 | 11*
